Reference: PubChem BioAssay (NCI)
About 83,000 compounds went through this panel and 20% of them were active in at least one assay; those are over-represented in the sample as a whole.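 Growth was measured after 48 h exposure to one concentration of compound in 96-well plates. Values under 10 count as active.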 Values without a mark were called inactive. Active and inactive are the calls of the source.

What follows are compounds tested on HOP-62 NSCLC (assay: NCI-60 one-dose screen, 48 h (100 = growth as untreated, 0 = no growth, -100 = all killed)). Conditions: 10 µM unless noted.
Description: Growth inhibition of the HOP-62 human Non-Small Cell Lung tumor cell line is measured as a screen for anti-cancer activity. Cells are grown in 96 well plates and exposed to the test compound for 48 hours. Compounds are tested at a single concentration, which is 10^-5 M for most compounds. The reported endpoint is percent growth (GI% or GIPRCNT), where numbers from 0 - 100% represent growth inhibition, and numbers from -100% - 0 represent cell death. For example, a value of 40 represents 60% growth inhibition. A value of 0 means no net growth occurred over the course of the experiment. A value of -40 indicates 40% of cells at the beginning of the experiment died by the end of the experiment. A value of -100 means all cells are dead at the end of the experiment.
NCI-60 Human Tumor Cell Lines Screen was performed using the standard one-dose NCI protocol, which is described in more detail at https://dtp.cancer.gov/discovery_development/nci-60/default.htm.
Compounds with GIPRCNT values below 10 were considered active. Activity score was based on GIPRCNT using the following formula: […]
Score is 0 for GIPRCNT values of 100 or above, 50 for GIPRCNT values of 0, and 100 for GIPRCNT values of -100.

SMILES	growth
CC(=O)/C(=C\c1c(-c2ccccc2)[nH]c2ccccc12)S(=O)(=O)c1ccccc1	6.39% (active)
O=C(CCC(=O)N(CCO)CCO)N(CCO)CCO	102%
CC(C)(C)c1ccc(OCCOC(=O)CBr)cc1	99.1%
CCCCCCCCC(=O)Nc1ccc(O)cc1	99.3%
CCCCCCCCCCCC(=O)OC(C)C(=O)Nc1ccccc1 (stereo not given)	97.4%
CCCCCCN(CCCCCC)CCC(=O)Nc1ccc(S(=O)(=O)c2ccc(NC(=O)CCN(CCCCCC)CCCCCC)cc2)cc1	76.8%
C/C=C(/C)C(=O)OC1C=C(CO)C(=O)C(OC(=O)C2(C)OC2C)C1C(C)C (stereo not given)	0.921% (active)
Oc1ccc(Br)cc1/C=N/NC(=S)NC12CC3CC(CC(C3)C1)C2	16.1%
CCCCS(=O)(=O)c1cc(Nc2ccc(O)c3c2C(=O)c2ccccc2C3=O)ccc1C	72.5%
Cc1nc2ccccc2c(=O)n1-c1cccc(OCc2cn(-c3cccc(O)c3)nn2)c1	93.4%
O=C(CBr)OCc1ccc([N+](=O)[O-])o1	96.8%
Cc1ccc(NCc2cn(-c3ccc(C(=O)O)cc3)nc2-c2ccc(C(=O)O)cc2)cc1	100%
COC(=O)[C@H](Cc1cn(C)cn1)NC(=O)[C@H](Cc1c[nH]c2ccccc12)NC(=O)Nc1cc(C(F)(F)F)cc(C(F)(F)F)c1	-92% [100 µM] (active)
COc1ccc2cn3c4ccc(O)cc4[nH]c(=O)c3c2c1	25.8%
COc1cc(-c2nn(-c3ccc(NC(=O)c4ccc(Cl)c(C(F)(F)F)c4)cc3)cc2-c2ccncc2)ccc1Cl	5.59% (active)
COc1cc(/C(=C2/O[C@@H]([C@H]3COC(C)(C)O3)[C@H]3OC(C)(C)O[C@@H]23)c2ccc3c(c2)OCO3)cc(OC)c1OC	63.5%
CCOC(=O)/C(C#N)=C(/CC)OCC	104%
CSc1nc(N)n2nccc2n1	89.6%
CC(=O)OCC(=O)[C@@]1(O)[C@H](C)C[C@H]2[C@@H]3C=C(C)C4=Cc5c(cnn5-c5ccc(F)cc5)C[C@]4(C)[C@H]3[C@@H](O)C[C@@]21C	-11.8% (active)
COc1cc(-c2nn(-c3ccc(NC(=O)c4cc(Cl)cc(Cl)c4)cc3)cc2-c2ccncc2)ccc1Cl	56.9%

SMILES	growth
CCCCCCCCCC[N+](C)(C)N	95.8%
CC1(C)N=C(N)N=C(N)N1c1cccc(CCCCOc2ccccc2)c1	11.4%
COc1cc(C(=O)Nc2ccc(N(C)C)cc2)cc(OC)c1OC	94.2%
CCN(CC)C(=O)C1(C)CCCC2(C)c3cc(OC(C)=O)ccc3CCC12 (stereo not given)	94.9%
C/C=C/C/C=C/[C@H](C)C[C@H](O)[C@@H]1C[C@@H]2O[C@H]2/C=C/[C@@H]2OC(C)(C)O[C@H]2/C=C/C[C@H](C)CC(=O)O1	41.6%
CC(O)c1cc[cH-]c1.[Fe+2].c1cc[cH-]c1 (stereo not given)	99.4%
N#CCCCCCCCCCCC#N	104%
CN(CCC#N)c1ccc(/C=C(\C#N)c2cccc(C(F)(F)F)c2)cc1	81.7%
CCCC(=O)Nc1ccccc1C(=O)O	96.9%
CCS(=O)(=O)N[C@@H]1O[C@H](COC(C)=O)C(OC(C)=O)[C@H](OC(C)=O)C1OC(C)=O (stereo not given in full)	87.8%
O=C(/C(Br)=C/c1ccccc1)c1ccccc1	80.3%
O=C(Nc1ccc(-n2cc(-c3ccncc3)c(-c3ccc(Cl)c(O)c3)n2)cc1)c1ccc(Cl)c(Cl)c1	6.9% (active)
Oc1ccc(N=Nc2ccc(N=Nc3ccccc3)cc2)cc1	59.3%
CCCCN(CCCC)c1ccc(C(=O)O)cc1	98%
Clc1ccc(I)c2ccccc12	103%
COc1ccc(-c2nc(SCC(C)C)nc(Nc3ccc(C)cc3)c2C#N)cc1	88.5%
C=CN(C)S(C)(=O)=O	22.6%
CC([C@H]1CC=C2C3CCC4=C[C@@H](N(C)C)CC[C@]4(C)C3CC[C@@]21C)N(C)C (stereo not given in full)	-19.4% (active)
CC[C@@H](C)/C=C(C)/C=C/C(=O)c1c(O)c(-c2ccc(OC(=O)[C@@]34CC[C@@](C)(C(=O)O3)C4(C)C)cc2)cn(O)c1=O	21%
O=C(Nc1ccc(Cl)c(Cl)c1)O/N=C\c1c(Cl)ccc([N+](=O)[O-])c1Cl	-86.3% (active)
